Sampled rows, rich in hits. Any-hit rate of the full collection: about 12%.
JMJD2A Tudor = qHTS Assay for Inhibitors of JMJD2A-Tudor Domain; actives 4.4% (n = 390,000); AlphaScreen JMJD2A-Tudor / H3K4me3 peptide binding; Lysine-specific demethylase 4A (Homo sapiens), O75164; AID 504339, 2011; Potency, µM (top dose mostly 114 µM), usual class: inhibitors; also: nearly all actives have a fitted effect of over 50% in size
HP1b chromo inh = HTS for Inhibitors of HP1-beta Chromodomain Interactions with Methylated Histone Tails | AlphaScreen HP1-beta / biotin-H3K9me3 peptide binding | actives 0.56% (n = 390,000) | Potency, µM (highest dose often 114 µM), most hits filed as inhibitors; also: nearly all actives have a fitted effect of over 70% in size
Target sequence (P83916 whole entry, looked up): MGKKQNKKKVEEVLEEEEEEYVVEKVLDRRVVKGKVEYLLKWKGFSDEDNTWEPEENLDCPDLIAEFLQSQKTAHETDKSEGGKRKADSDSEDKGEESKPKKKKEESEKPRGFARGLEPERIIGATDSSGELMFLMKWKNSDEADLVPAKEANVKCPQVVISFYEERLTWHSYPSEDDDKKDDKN
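AlphaScreen: HP1-beta (50 nM) preformed 30 min with biotin-H3(1-18)K9me3 peptide (50 nM) in PBS pH 7.4, 0.01% Tween-20. Compound added for 30 min at RT, then streptavidin donor/nickel chelate acceptor beads (10 ug/mL) for 30 min.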
PLK1 PBD inh = qHTS for Inhibitors of PLK1-PDB (polo-like kinase 1 - polo-box domain): Primary Screen; Serine/threonine-protein kinase PLK1 (Homo sapiens), P53350; Plk1 PBD binding of FITC phosphopeptide, fluorescence polarization; Potency, µM, usual class: inhibitors; actives 2.8% (n = 360,000); also: series mostly up to about 57 µM; nearly all actives have a fitted effect of over 65% in size
PI5P4K alpha inh = qHTS for Inhibitors of phosphatidylinositol 5-phosphate 4-kinase (PI5P4K) | actives 1.2% (n = 330,000) | max response, % | AID 652105, 2013 | Phosphatidylinositol 5-phosphate 4-kinase type-2 alpha (Homo sapiens), P48426 | PI5P4Kalpha enzyme, ADP-Glo luminescence, 60 min; stronger effect = lower value; active = max response of -50% or lower; inconclusive = between -30% and -50%; inactive = -30% or higher; also: value at the top dose of about 77 µM
Target sequence (P48426 whole entry, looked up): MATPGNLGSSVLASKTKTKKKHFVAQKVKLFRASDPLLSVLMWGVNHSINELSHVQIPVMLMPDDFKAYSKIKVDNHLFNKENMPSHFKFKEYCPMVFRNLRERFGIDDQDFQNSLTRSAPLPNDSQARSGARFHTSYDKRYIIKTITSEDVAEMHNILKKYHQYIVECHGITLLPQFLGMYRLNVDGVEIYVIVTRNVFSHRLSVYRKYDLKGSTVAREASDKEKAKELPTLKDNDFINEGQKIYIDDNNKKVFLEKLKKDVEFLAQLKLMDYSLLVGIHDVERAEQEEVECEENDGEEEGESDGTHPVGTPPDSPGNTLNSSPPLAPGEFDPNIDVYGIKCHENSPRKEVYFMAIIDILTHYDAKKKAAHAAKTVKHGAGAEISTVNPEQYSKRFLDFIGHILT
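ADP-Glo luminescence end-point read after a 60 min room-temperature kinase reaction of PI5P4Kalpha plus substrate, initiated with ATP at 5 microM final. Buffer: 0.038 M HEPES pH 7.4, EGTA, 0.1% CHAPS, 5% DMSO.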
G9a block = qHTS Assay for Inhibitors of Histone Lysine Methyltransferase G9a; Histone-lysine N-methyltransferase EHMT2 (Homo sapiens), Q96KQ7; G9a H3K9 monomethylation, AlphaScreen, 2 h; Potency, µM (doses to about 102 µM), hits mostly inhibitors; actives 8.8% (n = 350,000); also: nearly all actives have a fitted effect of over 75% in size
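Methyltransferase reactions run at room temperature for 2 h (20 nM enzyme, 500 nM biotin-H3K9 peptide, 20 uM SAM) after a 15 min compound preincubation; product detected by AlphaScreen beads and anti-H3K9me1 antibody.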
BAZ2B block = qHTS Assay for Inhibitors of BAZ2B. actives 4.4% (n = 360,000). Bromodomain adjacent to zinc finger domain protein 2B (Homo sapiens), Q9UIF8. Potency, µM (series often up to 114 µM), actives largely listed as inhibitors. AlphaScreen BAZ2B-H3K14Ac peptide displacement; also: nearly all actives have a fitted effect of over 60% in size
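BAZ2B 50 nM plus b-H3(5-23)K14Ac 50 nM, PBS pH 7.4/0.01% Tween-20, 30 min RT; compound added (max 110 uM), 30 min RT; streptavidin donor/Ni-chelate acceptor beads 10 ug/mL final, 20 min dark; AlphaScreen read.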
Hits are given with their value; . = inactive; ? = inconclusive; / = no result shown; [ ] = dose if it differs, or a comment. Unless noted, calls follow the shape of the dose curve; as a rule, active = well fitted curve in the direction sought with a large enough effect; inconclusive = small, poorly fitted or top-dose-only effect, or another doubt; inactive = no such curve, though single readings can be large; an effect the other way counts as inactive or inconclusive.

SMILES	JMJD2A Tudor	HP1b chromo inh	PLK1 PBD inh	PI5P4K alpha inh	G9a block	BAZ2B block
Nc1nc(-c2ccc3c(c2)CCCC3)c(CC(=O)O)s1	.	.	.	.	50.1µM	.
CC1OC(Oc2c(-c3cc(O)c(O)c(O)c3)oc3cc(O)cc(O)c3c2=O)C(O)C(O)C1O (stereo not drawn)	?	.	?	?	40µM	.
CCCn1c2ccccc2c2cnn(CC(=O)Nc3cc(C)c(Cl)cc3OC)c(=O)c21	.	.	/	/	.	.
COc1cc2[nH]c3c(=O)n(CCN(C(C)C)C(C)C)cnc3c2cc1OC	.	.	.	.	79µM	.
COc1ccc(-c2nc(SC(C)C(=O)NCC3CCCO3)n[nH]2)cc1 (stereo not drawn)	.	.	.	.	16µM	.
CCc1nc2c(cnn2-c2ccc(Cl)cc2)c(=O)n1-c1ccc(OC)c(Cl)c1	.	.	/	/	.	/
Cc1cc(C(=O)CSc2nc3ccccc3[nH]2)c(C)n1Cc1ccco1	?	.	.	.	14µM	?
Oc1ccc(Br)cc1C1C=C(c2ccc3c(c2)OCO3)NC(c2ccc(Br)cc2)N1 (stereo not drawn)	.	.	/	/	/	/
COc1ccc(Cn2c(=S)[nH]c3ccccc3c2=O)cc1	.	.	.	.	.	.
OC(COC(c1ccccc1)c1ccccc1)CN1CCOCC1 (stereo not drawn)	?	.	30µM	.	.	.
O=C(NN=Cc1ccc(O)c(O)c1)c1ccccc1	/	/	.	.	/	/
O=C(CCc1c[nH]c2ccccc12)Nc1ncccc1O	.	.	.	.	?	56µM
O=C(N/N=C/c1ccc(Cl)cc1Cl)c1ccncc1	.	.	.	.	/	?
CCOc1ccc(NC(=O)COC(=O)CCCc2c[nH]c3ccccc23)cc1	?	.	.	/	?	.
O=C(CNCc1ccccc1Cl)NCc1ccco1	.	22.4µM	.	.	.	20µM
Cc1ccc(-c2nn3c(=O)cc(CN4CCN(C(=O)c5ccc(C(C)(C)C)cc5)CC4)nc3s2)cc1	.	.	/	/	.	.
Clc1ccc(-c2nc(CSc3ccccn3)cs2)cc1	/	/	.	.	/	/
Nc1ncnc2c1ncn2[C@@H]1O[C@H](COP(=O)(O)OP(=O)(O)CP(=O)(O)O)[C@@H](O)[C@H]1O	/	/	/	/	.	/
COc1ccc(S(=O)(=O)c2c(Nc3ccc(F)cc3)sc(C(=O)c3ccc4c(c3)OCO4)c2N)cc1	.	.	/	/	.	.
CN(c1ccccc1)S(=O)(=O)c1ccc(Cl)c(C(=O)Nc2nc3ccccc3[nH]2)c1	.	.	.	.	.	.
N[C@H](Cc1ccccc1)C(=O)O	/	/	/	/	.	/
CCc1ccc[n+](-c2[nH]c(=O)sc2/C=N/N=C(\[O-])CCn2c3ccccc3c3ccccc32)c1	.	?	.	.	45µM	?
CCn1c(SCC(=O)NCC2CCCO2)nnc1-c1ccccc1OC (stereo not drawn)	.	.	.	.	.[12.7 µM]	.
O=C(NC1CCCCC1)C(c1ccc(C(F)(F)F)cc1)n1c(=O)c(-c2ccco2)nc2ccccc21 (stereo not drawn)	/	/	?	-75	/	/
C[C@H](NC(=O)/C=C/[C@H]1O[C@@H](n2ccc(=O)[nH]c2=O)[C@H](O)[C@@H]1O)C(=O)O	/	/	.	.	/	/
SMILES	JMJD2A Tudor	HP1b chromo inh	PLK1 PBD inh	PI5P4K alpha inh	G9a block	BAZ2B block
Cc1oc2c(O)c(O)ccc2c(=O)c1-c1ccccc1	8.9µM	.	.	.	?	?
CCOC(=O)c1ccc(NS(=O)(=O)c2cc(-c3onc(C)c3C)ccc2C)cc1	.	.	/	/	.	.
COCCn1c(C)c(C)c(S(=O)(=O)c2ccccc2)c1N	.	.	.	.	35µM	?
O=C(CCN1C(=O)/C(=C\c2ccco2)SC1=S)Nc1ccc(C(=O)O)c(O)c1	56µM	?	?	-74	?	35µM
Cc1ccc(NC(=O)Nc2c(C)n(C)n(-c3ccccc3)c2=O)cc1C	14µM	?	21µM	?	.	.
COc1ccc(-n2nc3cc(C)c(NC(=O)COc4cccc(C)c4)cc3n2)cc1	.	.	/	/	.	.
CN(C)S(=O)(=O)c1cccc(NC(=S)N/N=C/C(c2ccccc2)c2ccccc2)c1	?	.	.	.	25µM	.
Cc1ccc(-n2c(CNc3cccc(Cl)c3)n[nH]c2=S)cc1	.	.	.	.	4.5µM	.
Oc1cccc2ccc[n+](CC(O)Cn3c4ccccc4c4ccccc43)c12 (stereo not drawn)	.	.	.	.	7.9µM	?
O=c1c(C(c2ccc(Cl)cc2)c2c(O)nc3n(c2=O)CCS3)c(O)nc2n1CCS2	.	.	27µM	?	.[12.7 µM]	.
CCCCc1oc2ccccc2c1C(=O)c1cc(I)c(N(CC)CCOCC)c(I)c1	56µM	.	/	/	/	/
Cc1cccc(NCc2ccccc2)c1	.[11.4 µM]	.	.	.	.	.
O=C(NCCCN1CCN(c2ccccc2)CC1)c1ccc2nc(Cc3ccccc3)oc2c1	?	.	/	/	.	?
CC(C)(C)C(=O)Oc1ccc(S(=O)(=O)Nc2ccccc2C(=O)NCC(=O)O)cc1	/	/	/	/	.[12.7 µM]	/
CCOc1cc(CN2CCN(c3ncccn3)CC2)ccc1OC	2.82µM	?	.	.	/	79.4µM
O=C(CCN1CCN(c2ccccc2F)CC1)c1ccc(Br)cc1	.	.	8.4µM	.	3.2µM	.
COc1ccccc1-c1nccc(N2CCN(C)CC2)n1	/	/	/	/	.[0.501 µM]	/
CSc1nsc(/C=C/Nc2ccc(C(=O)O)cc2)c1C#N	?	?	?	.	13µM	40µM
CC(NC(=O)c1ccco1)C1COc2ccccc2O1 (stereo not drawn)	56µM	.	.	?	25µM	50µM
Cc1ccc(CN2CCN(/N=C/c3ccc(C(F)(F)F)cc3)CC2)cc1	?	?	.	.	.	.
CC(C)OCCCNc1nc2c(cnn2C)c(=O)[nH]1	.	.	.	.	/	/
CCCNCC(=O)Nc1cccc(S(=O)(=O)NC2=NCCCCC2)c1	1µM	?	.	.	/	/

Screens as filed in PubChem BioAssay.
